The list is not random: actives were taken first. Their share in the collection is about 3.4%.
HSP90 refold inh: inhibitors of HSP90 luciferase refolding in rabbit reticulocyte lysate | luciferase refolding luminescence, 3 h | AID 1789 | hit rate 0.91% among 290,000 | inhibition, % at 5.6 µM;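 active = inhibition above the screen-wide mean plus 3 SD, computed separately per campaign, cut at about 16% in these data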;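 note: 0% = DMSO wells and 100% = 60 µM geldanamycin wells; inhibitors lower the luminescence because luciferase stays unfolded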
AI-2 QS mod: Vibrio harveyi AI-2 quorum sensing modulation; Vibrio harveyi JMH597 AI-2 luminescence/OD600 ratio, 9 h; hits give low values; strain lacks LuxN and CqsS sensors; 0 = neutral-control median; activity change, % at 7.5 µM; hit rate 0.4% among 300,000; AID 2094; in the data active = activity change below about -75%, passing the limit was not always enough;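 note: luminescence divided by OD600 gain over 9 h not by final OD600 alone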
SMARCA2 activ: activators of SMARCA2 function. MG213 cells, MMTV-luciferase reporter, dexamethasone, overnight. hit rate 1% among 370,000. AID 652017. activation, % at 9.1 µM; in the data active = activation above about 7.8%;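 note: 0% = vehicle wells and 100% = reference activator wells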
HSF1 inh: HSF1 inhibition | NIH3T3-HGL HSE-luciferase, MG132-induced, luminescence 8 h; hits give low values | activity change, negative = inhibition, % at 7.5 µM (by protocol) | hit rate 0.77% among 300,000 | AID 2098;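 active = more than half of replicate wells show activity change below -50%, luminescence cut by over half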;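 note: luciferase reports HSF-1 transcriptional activity via heat shock element; 0% = median of DMSO wells and -100% = zero luminescence signal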
GAA850 FXN act: frataxin GAA850 promoter activation. HEK293 lucGAA850 FXN promoter luciferase reporter, 24 h; percent of 10 µM SAHA response. activation, % at 6 µM. hit rate 0.56% among 360,000;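 active = activation above the average of all compounds screened plus 3 SD, cutoff fixed separately per campaign, cut at about 7.5% in these data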;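 note: 0% = DMSO wells and 100% = 10 µM SAHA wells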
PG9 Ab binder: binds the HIV-1 gp120 antibody PG9. TR-FRET gp120-PG9 antibody binding. inhibition, % at 6.7 µM. hit rate 0.43% among 360,000; in the data active = inhibition above about 8.5%
SMARCA2 conf: confirmation of SMARCA2 (BRM) function activators. hit rate 30% among 3,500. activation, % at 9.1 µM. MG213 cells, MMTV-luciferase with dexamethasone, luminescence, overnight; MG213 cells expressing E1A, Rb sequestered; DMSO wells 0%, reference activator 100%. AID 652260. shares compounds with SMARCA2 activ;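 active = activation above its plate's cutoff, the mean activation of tested wells plus 3 SD, cut at about 7.9% in these data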
GAL4-VP16 Luc: activates GAL4-VP16 luciferase, flagging SMARCA2 activator hits; shares compounds with SMARCA2 activ; HEK293 GAL4-VP16 pG5luc reporter, luciferase luminescence; scaled: DMSO wells 0%, SAHA wells 100%; activation, % at 9.1 µM; hit rate 41% among 3,500;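 active = activation above the solvent-only control well mean plus 3 SD, averaged across control plates, cut at about 5.2% in these data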
* = called active by the depositor; nt = no result shown.

SMILES	HSP90 refold inh	AI-2 QS mod	SMARCA2 activ	HSF1 inh	GAA850 FXN act	PG9 Ab binder	SMARCA2 conf	GAL4-VP16 Luc
CCC1Cc2c(nc(N)c3c(N)nc(N4CCOCC4)c(C#N)c23)O1 (configuration not stated)	0	13	1	-3	0	-1	nt	nt
CCCn1c(CC)nc([N+](=O)[O-])c1S(=O)(=O)c1ccccc1	5	21	10*	-37	-14	-1	-12	-1
COc1ccc(CNc2nc3ccccc3n2C)c(O)c1	-2	15	8.1*	28	4	2	9.3*	7.3*
O=C1c2nc3cc(-c4ccco4)[nH]n3c(=O)c2CN1C1CCCCC1	4	19	11*	-7	1	-3	-2	2
CCn1c(=O)c(C(=O)Nc2ccccc2C)c(O)c2ccccc21	-5	10	-2	6	2	-2	nt	nt
O=C(Nc1ccccc1Cl)c1ccccc1	-5	10	8.8*	-6	2	-2	2	5.6*
CCCCN1CCN(C(=O)c2ccc(CNC(=O)c3cccc(Br)c3)cc2)CC1	nt	nt	2	nt	nt	nt	nt	nt
COc1ccc(N(CCCN2C(=O)c3cccc4cccc(c34)C2=O)C(=O)c2cccnc2)cc1	2	18	2	2	2	-1	nt	nt
CCN(CC)CCN(C(=O)CCS(=O)(=O)c1ccccc1)c1nc2cc(OC)c(OC)cc2s1	6	4	8.7*	1	-1	0	-4	1
O=C(COc1cccnc1[N+](=O)[O-])Nc1cccc(Br)c1	nt	nt	11*	nt	5	1	7	5
COc1ccc(C2=Nc3ccccc3N(C(=O)c3ccncc3)C2C(=O)NC(C)C)cc1 (configuration not stated)	nt	nt	9.7*	nt	nt	0	0	3
COc1cc(C=Nn2c(-c3ccccc3F)n[nH]c2=S)ccc1OCc1ccccc1	nt	nt	-4	nt	nt	nt	nt	nt
COc1ccc(/C=N/Nc2cc(C)nc3ccc(Br)cc23)cc1	-2	4	9.4*	7	-3	-2	4	1
C=CCN=C1NC(c2ccccc2)C(C(=O)OC)=C(C)N1C (configuration not stated)	nt	nt	2	nt	nt	-2	nt	nt
O=C(Nc1ccc2c(c1)nc1n2CCOC1)c1ccco1	3	16	4	2	4	-3	nt	nt
COCC1CCN(C(=O)C2CCC(=O)N(Cc3ccc(Cl)cc3)C2)CC1 (configuration not stated)	-5	20	8.3*	0	1	0	-1	0
O=C(NCc1ccco1)c1noc2c1CCCCC2	-2	29	10*	13	1	-3	4	1
CCOC(=O)C1=CCC(c2cc3ccccc3[nH]2)NC1 (configuration not stated)	nt	nt	11*	nt	nt	0	6	7.0*
Cc1ccc(Cn2cc(COC(=O)Nc3ccc(F)cc3)nn2)cc1	nt	nt	0	nt	nt	nt	nt	nt
Nn1cnnc1N/N=C/c1cccc(Cl)c1Cl	-2	8	1	29	-2	0	nt	nt
COc1ccc(-c2c(C(C)=O)c(C)nc3sc4c(=N)n(N)cnc4c23)cc1	-4	30	2	-4	-2	-1	nt	nt
CCN(CC)c1ccc(NC(=O)c2cccc(C)c2OC)c(C)c1	-1	16	8.2*	2	4	-4	14*	4
C[C@H]1CN(S(=O)(=O)C(C)(C)C)[C@@H](CCO)/C1=C\CCO	nt	nt	-5	nt	nt	-1	nt	nt
O=C(Nc1ccc2nc3n(c(=O)c2c1)CCCCC3)c1ccccn1	-4	16	8.2*	12	3	1	3	10*
Cc1ccccc1NC(=O)/C(C#N)=C/c1ccc[nH]1	-5	25	9.5*	11	5	-2	1	5.3*
COc1ccc(NC(=O)c2ccc(-c3ccc(-c4noc(C)n4)cc3C)cc2)cc1N1CCN(C)CC1	nt	nt	13*	nt	0	0	17*	0
